Measured values from PubChem BioAssay.
Several values for one entry are separate records, joined by “and”; a condition that tells them apart may be missing. Identical values can stand only once. A structure can be active in one record and inactive in another. Activity calls are given as the source filed them. Rule as the data show it: active = fold change permeability below about 0.7 or above about 1.3; inactive = in between.

Assay: compounds altering in vitro BBB leakiness – cell-based, FITC-avidin fluorescence, HTS, primary screen (AID 1963498); also: test concentration not given here
Details: brain endothelial barrier, actives lie on both sides

| SMILES | fold change permeability |
| --- | --- |
| CC[C@]1(O)C[C@H]2CN(CCc3c([nH]c4ccccc34)[C@@](C(=O)OC)(c3cc4c(cc3OC)N(C=O)[C@H]3[C@@](O)(C(=O)OC)[C@H](OC(C)=O)[C@]5(CC)C=CCN6CC[C@]43[C@@H]65)C2)C1 | 2.1 (active) |
| O=C1NC(=O)C(c2ccccc2)(c2ccccc2)N1 | 1.3 (active) and 1.1 (inactive) |
| CSc1c(C)c(SC)n2ccncc12 | 1.3 (active) |
